{
  "source": "the supplement of paper PMC11417369",
  "note": "Over roughly 25,000 sequences, “ln(normalized median fluorescence intensity)” has its median near 9.3; the highest 2% begin near 10. Only a selection was taken, and the highest values are over-represented in it overall.",
  "data": [
    {"system": "PF3D7_0420300 AP2 domain 1 (GST-tagged)", "assay": "gcPBM binding intensity (ln(normalized median fluorescence intensity)); higher = stronger DNA binding", "summary_of_the_method": "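Each value is the highest Masliner-normalised natural-log median intensity across replicate spots of either orientation of a probe. The probes were primer-extended double-stranded 36-bp intergenic genomic sequences on an Agilent 4 × 180k array, alongside negative controls, exposed for 1 h to GST-tagged P. falciparum DNA-binding domains expressed in E. coli. Bound protein was picked up with Alexa488 anti-GST antibody and scanned at 488 nm.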", "values": [
      {"sequence": "GTTAAAAAAAGGAGAGATCTCACACAAATATATATA [GTGCAC_negctrl_site117]", "gcPBM binding intensity (ln)": 9.22},
      {"sequence": "AATGAAAATAAATTAACACACAATTTTAATATTGTT [CACACA_site1306]", "gcPBM binding intensity (ln)": 9.32},
      {"sequence": "CTATATCATTTTCTAGCACACACATTGTTATTACCT [CACACA_site8204]", "gcPBM binding intensity (ln)": 9.84},
      {"sequence": "TTATATAACATTATTTGTACATATAAAATATGGATG [XGTACX_site8526]", "gcPBM binding intensity (ln)": 9},
      {"sequence": "AACATACATAGACACACACACACACGCACACGCACA [CACACA_site6373]", "gcPBM binding intensity (ln)": 10.3},
      {"sequence": "ATCAAGCACGAACACACACACACACGCACGCCCACA [CACACA_site6308]", "gcPBM binding intensity (ln)": 10.2},
      {"sequence": "AAAAATCATTTAAGAACACACAAATATTTCCATTAA [CACACA_site1488]", "gcPBM binding intensity (ln)": 9.35},
      {"sequence": "AAAGATAAAAAAAGTACACACACACCGATATATATA [CACACA_site9006]", "gcPBM binding intensity (ln)": 10.2},
      {"sequence": "TATACAATATATATAACACACATATTTATATAAAAT [CACACA_site5061]", "gcPBM binding intensity (ln)": 9.57},
      {"sequence": "TCATAGTAGAAACACACACACACACCCATATATATA [CACACA_site1737]", "gcPBM binding intensity (ln)": 10.2},
      {"sequence": "TACGTATGCCTGTGATGTACATATATATATACATAC [XGTACX_site4728]", "gcPBM binding intensity (ln)": 9.36},
      {"sequence": "ATTCATTCATATGTTACACACACACCCACCCATAAA [CACACA_site9066]", "gcPBM binding intensity (ln)": 10.2},
      {"sequence": "CGCAACACTATTTGGGTGCTCTTCAAAAAAAAAAAA [GTGCAC_site9598]", "gcPBM binding intensity (ln)": 8.56},
      {"sequence": "TATATATACATATACACACACACACCGATATATATA [CACACA_site8706]", "gcPBM binding intensity (ln)": 10.2},
      {"sequence": "TGTTATATCAATAATATATAATAATACCCTTCTTTT [CACACA_negctrl_site1682]", "gcPBM binding intensity (ln)": 9.06},
      {"sequence": "ATTTGGCAGAAACACACACACACACCCACCCACATA [CACACA_site589]", "gcPBM binding intensity (ln)": 10.4},
      {"sequence": "TGAAAGAACCTGATTACACACATAAATTATATATAT [CACACA_site26]", "gcPBM binding intensity (ln)": 9.54},
      {"sequence": "GGCATACACAGACACACACACACACCCACATATATA [CACACA_site591]", "gcPBM binding intensity (ln)": 10.3},
      {"sequence": "CACGCGCCCGGACACACACACACACCCATATATATA [CACACA_site5251]", "gcPBM binding intensity (ln)": 10.2},
      {"sequence": "TTTAAATACAGACATACACACATACACCCACATATA [CACACA_site8078]", "gcPBM binding intensity (ln)": 9.81},
      {"sequence": "CCTAAATTATATTATGCACACTTAAAAATATATTTA [CACACA_site5861]", "gcPBM binding intensity (ln)": 9.14},
      {"sequence": "CACATACACATACAAACACACATTATATATATATAT [CACACA_site8460]", "gcPBM binding intensity (ln)": 9.62},
      {"sequence": "CACACGCACGAACACACACACATATAAATATAAATA [CACACA_site6299]", "gcPBM binding intensity (ln)": 9.92},
      {"sequence": "TACACAAACAGACACACACACACACGCGCACAAAAA [CACACA_site7192]", "gcPBM binding intensity (ln)": 10.2},
      {"sequence": "TAATATATGTTATATACACACATATAAATATAAATA [CACACA_site6339]", "gcPBM binding intensity (ln)": 9.2},
      {"sequence": "CTTGTCATTTGGCACACACACATGTATAGGTTATTA [CACACA_site5656]", "gcPBM binding intensity (ln)": 9.9},
      {"sequence": "ACAACATATGTTATCACACACATATAAATATAAATA [CACACA_site7038]", "gcPBM binding intensity (ln)": 9.54},
      {"sequence": "TTAATCCACAGACACACACACACAAAATAAAATACA [CACACA_site244]", "gcPBM binding intensity (ln)": 10.2},
      {"sequence": "AAAAAAAAAAGAATAGCACACACACCGATATAAATA [CACACA_site8111]", "gcPBM binding intensity (ln)": 10.1},
      {"sequence": "AAACAAATAGACACTTGTACGTAAGTAAATAATTAA [XGTACX_site6157]", "gcPBM binding intensity (ln)": 9.43},
      {"sequence": "GTACCTATTTCATACACACACACACCCAAACAAACA [CACACA_site976]", "gcPBM binding intensity (ln)": 10.3},
      {"sequence": "AAATAAAAAACAGTGGCACACATTATGTATCCACCT [CACACA_site3756]", "gcPBM binding intensity (ln)": 9.32},
      {"sequence": "TATAAGAAAAATAACACACACATAAACATAAATACA [CACACA_site5536]", "gcPBM binding intensity (ln)": 9.87},
      {"sequence": "AAAGACGTTTATAAATGTACATACACTTTAAAAGTT [XGTACX_site8753]", "gcPBM binding intensity (ln)": 9.08},
      {"sequence": "TAAGGATAAATAAAATGAAATGAAATAAATAAATGA [XGTACX_negctrl_site539]", "gcPBM binding intensity (ln)": 9.24},
      {"sequence": "CACACGCACGGACACACACACATATAAAATCTATAT [CACACA_site6428]", "gcPBM binding intensity (ln)": 9.91},
      {"sequence": "CCATAAAAAGGATACACACACACACGCACATATATA [CACACA_site6550]", "gcPBM binding intensity (ln)": 10.2},
      {"sequence": "AACAAACACAGACACACACACACACTAATATGATTA [CACACA_site8770]", "gcPBM binding intensity (ln)": 10.2},
      {"sequence": "ATGTGTATAATTAAATGTACATATATATATATATAT [XGTACX_site829]", "gcPBM binding intensity (ln)": 9.52},
      {"sequence": "AAGGGGTAAAGAAAAACACACAAAAAATAAAAATAT [CACACA_site361]", "gcPBM binding intensity (ln)": 9.65},
      {"sequence": "TAAATAAGCACATACACACATACATACATACATAAA [CACACA_site4017]", "gcPBM binding intensity (ln)": 9.87},
      {"sequence": "TGTTCTTTGTTCAGCGCATGTAAAATAAAATAAAAT [TGCATGCA_site629]", "gcPBM binding intensity (ln)": 9.04},
      {"sequence": "AAAAAAAAAAAAAAAACACACATTTAGCAATCTACA [CACACA_site3706]", "gcPBM binding intensity (ln)": 9.32},
      {"sequence": "TATACATACCCACCCACACACAAAAAAAAAAAAAAA [CACACA_site4632]", "gcPBM binding intensity (ln)": 9.68},
      {"sequence": "CATATACATAGACACACACACACATAAATAAATATA [CACACA_site6749]", "gcPBM binding intensity (ln)": 10.1}
    ]}
  ]
}
